Experimental data reported in PubChem BioAssay.
The source made the active and inactive calls. Cut-off read from the data, not from the text of the source, unless noted: active = inhibition above about 80%; inactive = the rest.

Columns and labels:
[1] = viability loss with induced miR-34 in A549 – imaging, A549 dox-inducible miR-34, nuclei and caspase counts, primary screen (AID 1347080;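 active = compounds whose cell count with miR-34 switched on is under 0.7 times the count with it off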); settings: A549 miR-34 inducible, Hoechst nuclei count, 48 h
[2] = MELAS cybrid and Rieske KO viability enhancers – cell-based, MELAS cybrids, Rieske KO mouse fibroblasts, CellTiter-Glo, primary screen (AID 1508586;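 active = mean z-score across replicates of 1.96 or higher in either the MELAS or the Rieske mutant cell line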;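 note: z relative to plate mean and SD of compound and empty wells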); settings: low glucose
[3] = growth inhibition, single agent or in combination, cell-based, chromothripsis tumors, cisplatin or BGB combos (AID 1671449); settings: LFS_MB_P medulloblastoma cells;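 note: cells exposed for 96 hours; 0% = vehicle DMSO and 100% = killing by high DMSO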
[4] = growth inhibition, single agent and combos, cell-based, chromothripsis tumors, cisplatin or BGB combos (AID 1671450); settings: HDN33 neuroblastoma cells, stronger effect = higher value;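 note: cells exposed to compound for four days; 0% = vehicle DMSO and 100% = cell killing by high DMSO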
[5] = growth inhibition, single agents and combos, ICB984, cell-based, cisplatin or BGB combos, synergistic combos for chromothripsis tumors (AID 1671451; call rule not given here;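 note: cells exposed for 96 hours before readout; 0% = vehicle DMSO and 100% = killing by high DMSO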); settings: ICB984 medulloblastoma cells, drug combinations, stronger effect = higher value
[6] = growth inhibition, single agents and combos, LFS_MB_1R, cell-based, cisplatin or BGB combos, synergistic combos for chromothripsis tumors (AID 1671452); settings: LFS_MB_1R medulloblastoma cells, stronger effect = higher value;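 note: cells exposed for 96 hours before readout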
[7] = growth inhibition, single agents and combos, HTB85, cell-based, BGB or cisplatin IC20 combos, synergistic combos for chromothripsis tumors (AID 1671453); settings: HTB85 osteosarcoma cells, drug combinations, stronger effect = higher value;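 note: cells exposed for 96 hours before readout; 0% = vehicle DMSO and 100% = high DMSO killing control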
[8] = growth inhibition, single agents and combos, CRL2098, cell-based, BGB or cisplatin IC20 combos, synergistic combos for chromothripsis tumors (AID 1671454); settings: CRL2098 osteosarcoma cells, drug combinations, stronger effect = higher value;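 note: cells exposed for 96 h before readout; 0% = vehicle DMSO and 100% = killing by high DMSO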
[9] = growth inhibition, single agents and combos, HD-MB03, cell-based, BGB or cisplatin IC20 combos, synergistic combos for chromothripsis tumors (AID 1671455; in the data active = inhibition above about 83%;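 note: 0% = vehicle DMSO and 100% = high DMSO as cytotoxic control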); settings: HD-MB03 medulloblastoma cells, stronger effect = higher value
[10] = growth inhibition, single agents and combos, UWB1.289, cell-based, BGB or cisplatin combos, synergistic combos for chromothripsis tumors (AID 1671456); settings: UWB1.289 ovarian carcinoma cells, stronger effect = higher value;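 note: cells exposed to compound for four days; 0% = vehicle DMSO and 100% = killing by high DMSO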
[11] = growth inhibition, single agents and combos, LFS_MB_2R, cell-based, cisplatin combos, synergistic combos for chromothripsis tumors (AID 1671457); settings: LFS_MB_2R medulloblastoma cells, stronger effect = higher value;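 note: cells exposed to compound for four days before readout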
[12] = growth inhibition, MDA-MB-436, cell-based, BGB or cisplatin combos, synergistic combos for chromothripsis tumors (AID 1671458; call rule not given here;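 note: cells exposed for 96 hours; 0% = vehicle DMSO and 100% = killing by high DMSO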); settings: MDA-MB-436 breast carcinoma growth inhibition, drug combinations, stronger effect = higher value
[13] = UWB1.289_BRCA1 ovarian cancer growth, cell-based, BGB or cisplatin combinations (AID 1671459); settings: UWB1.289 BRCA1 ovarian carcinoma, drug combinations, stronger effect = higher value
[14] = drug combination toxicity in non-malignant astrocytes – cell-based, BGB or cisplatin IC20 combos, cytotoxicity control for chromothriptic childhood tumor combination screen (AID 1671460); settings: Human astrocytes, viability inhibition, drug combinations, at 0.5 µM, stronger effect = higher value;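 note: cells exposed to compounds for 96 hours before viability readout; 0% = vehicle and 100% = killing control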
[15] = BT084 cell growth, single and combined drugs, ICGC_MB145, cisplatin and BGB IC40 combos (AID 1671461); settings: BT084 medulloblastoma cells, drug combinations, stronger effect = higher value;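 note: cells exposed to drugs for 96 hours; 0% = vehicle DMSO and 100% = high DMSO full killing control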
[16] = RCMB18 cell growth, single agent and combined, cisplatin and BGB IC40 combos (AID 1671462); settings: RCMB18 medulloblastoma cells, stronger effect = higher value;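 note: cells exposed to compound for four days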
[17] = CRL1545 cell growth, single agent and combined, cisplatin and BGB IC20 combos (AID 1671464); settings: CRL1545 osteosarcoma cells, stronger effect = higher value;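 note: cells exposed to compound for 96 hours before readout; 0% = vehicle DMSO and 100% = high DMSO killing control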
[18] = measured here: combination with BGB IC40, at 0.05 µM
[19] = measured here: with BGB IC20 combination, at 0.5 µM
[20] = measured here: with cisplatin IC20 combination, at 0.5 µM
[21] = measured here: combination with cisplatin, at 0.5 µM
[22] = measured here: combination with cisplatin, at 5 µM

Cc1cc(C)c(Nc2ccnc(Nc3ccc(C#N)cc3)n2)c(C)c1
fold change ([1]; stronger effect = lower value, cell number ratio, induced over uninduced): 0.923 (inactive)
fold change ([1]; measured here: relative caspase fold change +Dox/-Dox): 0.624
cell count ([1]; measured here: total cells with miR-34 induction, stronger effect = lower value): 2390
cell count ([1]; measured here: total cells without miR-34 induction): 2590
z-score ([2]; MELAS cybrid survival, CellTiter-Glo 48 h, stronger effect = higher value): 0.0317 (inactive)
z-score ([2]; Rieske KO mouse fibroblast survival, CellTiter-Glo 72 h): 0.105
inhibition ([3]; at 0.5 µM, stronger effect = higher value): -1.98% (inactive)
inhibition ([3]; measured here: combination with BGB IC20, at 0.005 µM): -30.5%
inhibition ([3]; measured here: combination with BGB IC40, at 0.005 µM): -59.6%
inhibition [3, 18]: -34.5%
inhibition ([3]; measured here: combination with cisplatin, at 0.5 µM, stronger effect = higher value): -3.17%
inhibition ([3]; measured here: combination with cisplatin, at 5 µM, stronger effect = higher value): -40.8%
inhibition ([4]; BGB combo, at 5 µM): 15.1%
inhibition ([4]; at 0.5 µM): 0.3% (inactive)
inhibition ([4]; cisplatin combo, at 5 µM): 3.99%
inhibition [4, 19]: -2.53%
inhibition [4, 20]: 7.83%
inhibition ([4]; single agent, at 5 µM): 42.2%
inhibition ([5]; BGB IC20 combo, at 0.005 µM): -14.3%
inhibition ([5]; BGB IC40 combo, at 0.005 µM): -27.4%
inhibition ([5]; BGB IC40 combo, at 0.05 µM): -8.56%
inhibition ([5]; at 0.5 µM): -22.9% (inactive)
inhibition ([5]; cisplatin combo, at 0.05 µM): -14.1%
inhibition ([5]; cisplatin combo, at 0.5 µM): -41.4%
inhibition ([5]; cisplatin combo, at 5 µM): -46.6%
inhibition ([5]; measured here: 5 uM single agent, at 5 µM): -22%
inhibition ([6]; at 0.5 µM): -25.5% (inactive)
inhibition [6, 18]: -43.1%
inhibition [6, 21]: -56.3%
inhibition [6, 22]: -12.2%
inhibition ([7]; at 0.5 µM): -1.97% (inactive)
inhibition ([7]; measured here: with BGB IC20, at 0.5 µM): 4.79%
inhibition ([7]; measured here: with BGB IC20, at 5 µM): 40.8%
inhibition ([7]; measured here: with cisplatin IC20, at 0.5 µM): -20.5%
inhibition ([7]; measured here: with cisplatin IC20, at 5 µM): 9.74%
inhibition ([7]; single agent, at 5 µM): 50.9%
inhibition ([8]; at 0.5 µM): -8.33% (inactive)
inhibition ([8]; measured here: combination with BGB at IC20, at 0.5 µM): -39%
inhibition ([8]; measured here: combination with cisplatin at IC20, at 0.5 µM): 10.4%
inhibition ([9]; at 0.5 µM): -17.9% (inactive)
inhibition ([9]; measured here: combo with BGB at IC20, at 0.5 µM): -21.5%
inhibition ([9]; measured here: combo with cisplatin at IC20, at 0.5 µM): -28.7%
inhibition ([10]; at 0.5 µM): -2.26% (inactive)
inhibition ([10]; measured here: inhibition with BGB combination, at 0.05 µM): -10.8%
inhibition ([10]; measured here: inhibition with cisplatin combination, at 0.05 µM): -7.91%
inhibition ([11]; at 0.5 µM): -18.5% (inactive)
inhibition [11, 21]: -29.8%
inhibition [11, 22]: -25.8%
inhibition ([12]; at 0.5 µM): -14.9% (inactive)
inhibition ([12]; measured here: BGB combination, at 0.5 µM): -9.41%
inhibition ([12]; measured here: BGB combination, at 5 µM): 25.9%
inhibition ([12]; measured here: cisplatin combination, at 0.5 µM): -36.7%
inhibition ([12]; measured here: cisplatin combination, at 5 µM): 45.4%
inhibition ([13]; BGB combination, concentration series, at 5 µM): 69.3%
inhibition ([13]; at 0.5 µM): -2.68% (inactive)
inhibition ([13]; cisplatin combination, concentration series, at 5 µM): 45%
inhibition [14]: 11.9% (inactive)
inhibition ([14]; measured here: combo with BGB IC20): 11.7%
inhibition ([14]; measured here: combo with cisplatin IC20): 9.36%
inhibition ([15]; at 0.5 µM): 8.57% (inactive)
inhibition ([15]; cisplatin combination, at 0.5 µM): -23.4%
inhibition ([15]; cisplatin combination, at 5 µM): -181%
inhibition ([15]; measured here: BGB IC40 combination 0.05 uM, at 0.05 µM): -32.7%
inhibition ([15]; single agent, at 5 µM): 2.56%
inhibition ([16]; at 0.5 µM): -10.9% (inactive)
inhibition ([16]; cisplatin combo, at 5 µM): -30.4%
inhibition ([16]; measured here: BGB IC40 combination, at 0.05 µM): -21.8%
inhibition [16, 21]: -16.3%
inhibition ([16]; single agent, at 5 µM): 17.4%
inhibition ([17]; at 0.5 µM): 11.1% (inactive)
inhibition [17, 19]: -10.9%
inhibition [17, 20]: 20.9%
inhibition ([17]; single agent, at 0.05 µM): -17.9%
inhibition ([17]; single agent, at 5 µM): 56.2%
